# Bim-Mcl-1: human Bim-Mcl-1 interaction inhibition | Q07820 | 0.1% of 190,000 active | Bead-based flow cytometry, Bim peptide-Mcl-1 binding | AID 1009 | inhibition, % at 10 µM; in the data active = inhibition above about 40%;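 note: 0% = no compound tracer wells and 100% = peptide blocker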
# Mcl1 Noxa PPI: Mcl-1/Noxa interaction inhibition. 1.5% of 220,000 active. Q07820. TR-FRET Mcl-1/Noxa peptide binding, 2 h. inhibition, % at 21.7 µM;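 active = compounds that cut the protein-peptide binding signal by more than 50% relative to plate controls in a single-dose test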;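 note: His-tagged Mcl-1 with rhodamine Noxa BH3 peptide and terbium anti-His antibody; 0% = Mcl-1 plus Noxa peptide wells and 100% = peptide-only wells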
# Mcl1-Bid inh: Mcl-1/Bid interaction inhibition; 0.97% of 220,000 active; TR-FRET Mcl-1/Bid-Dy647 peptide binding, 1536-well; AID 1021; inhibition, % at 21.7 µM;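 active = compounds that cut the binding signal by more than half at the single screening dose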;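 note: His-tagged Mcl-1 with europium anti-His antibody binding Bid BH3 peptide; 0% = Mcl-1 plus peptide wells and 100% = peptide-only wells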
# eIF4E 4G PPI: eIF4E/eIF4G interaction inhibition in translation initiation; TR-FRET eIF4E-eIF4GI(517-606) binding, 2 h; inhibition, % at 21.7 µM; 0.37% of 220,000 active; AID 782;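 active = inhibition above about 30%, limit read from the data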;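 note: 0% = full FRET control wells and 100% = background wells lacking eIF4GI fragment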
# Target sequence (P63073 whole entry, looked up, the tested form may be a part): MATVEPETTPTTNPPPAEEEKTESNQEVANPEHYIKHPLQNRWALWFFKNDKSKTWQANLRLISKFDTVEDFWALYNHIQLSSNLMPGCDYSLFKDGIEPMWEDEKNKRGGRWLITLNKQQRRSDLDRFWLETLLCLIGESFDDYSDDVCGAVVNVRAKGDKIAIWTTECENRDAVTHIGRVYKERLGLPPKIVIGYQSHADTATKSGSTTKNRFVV
# Target sequence (Q04637 whole entry, looked up, the tested form may be a part): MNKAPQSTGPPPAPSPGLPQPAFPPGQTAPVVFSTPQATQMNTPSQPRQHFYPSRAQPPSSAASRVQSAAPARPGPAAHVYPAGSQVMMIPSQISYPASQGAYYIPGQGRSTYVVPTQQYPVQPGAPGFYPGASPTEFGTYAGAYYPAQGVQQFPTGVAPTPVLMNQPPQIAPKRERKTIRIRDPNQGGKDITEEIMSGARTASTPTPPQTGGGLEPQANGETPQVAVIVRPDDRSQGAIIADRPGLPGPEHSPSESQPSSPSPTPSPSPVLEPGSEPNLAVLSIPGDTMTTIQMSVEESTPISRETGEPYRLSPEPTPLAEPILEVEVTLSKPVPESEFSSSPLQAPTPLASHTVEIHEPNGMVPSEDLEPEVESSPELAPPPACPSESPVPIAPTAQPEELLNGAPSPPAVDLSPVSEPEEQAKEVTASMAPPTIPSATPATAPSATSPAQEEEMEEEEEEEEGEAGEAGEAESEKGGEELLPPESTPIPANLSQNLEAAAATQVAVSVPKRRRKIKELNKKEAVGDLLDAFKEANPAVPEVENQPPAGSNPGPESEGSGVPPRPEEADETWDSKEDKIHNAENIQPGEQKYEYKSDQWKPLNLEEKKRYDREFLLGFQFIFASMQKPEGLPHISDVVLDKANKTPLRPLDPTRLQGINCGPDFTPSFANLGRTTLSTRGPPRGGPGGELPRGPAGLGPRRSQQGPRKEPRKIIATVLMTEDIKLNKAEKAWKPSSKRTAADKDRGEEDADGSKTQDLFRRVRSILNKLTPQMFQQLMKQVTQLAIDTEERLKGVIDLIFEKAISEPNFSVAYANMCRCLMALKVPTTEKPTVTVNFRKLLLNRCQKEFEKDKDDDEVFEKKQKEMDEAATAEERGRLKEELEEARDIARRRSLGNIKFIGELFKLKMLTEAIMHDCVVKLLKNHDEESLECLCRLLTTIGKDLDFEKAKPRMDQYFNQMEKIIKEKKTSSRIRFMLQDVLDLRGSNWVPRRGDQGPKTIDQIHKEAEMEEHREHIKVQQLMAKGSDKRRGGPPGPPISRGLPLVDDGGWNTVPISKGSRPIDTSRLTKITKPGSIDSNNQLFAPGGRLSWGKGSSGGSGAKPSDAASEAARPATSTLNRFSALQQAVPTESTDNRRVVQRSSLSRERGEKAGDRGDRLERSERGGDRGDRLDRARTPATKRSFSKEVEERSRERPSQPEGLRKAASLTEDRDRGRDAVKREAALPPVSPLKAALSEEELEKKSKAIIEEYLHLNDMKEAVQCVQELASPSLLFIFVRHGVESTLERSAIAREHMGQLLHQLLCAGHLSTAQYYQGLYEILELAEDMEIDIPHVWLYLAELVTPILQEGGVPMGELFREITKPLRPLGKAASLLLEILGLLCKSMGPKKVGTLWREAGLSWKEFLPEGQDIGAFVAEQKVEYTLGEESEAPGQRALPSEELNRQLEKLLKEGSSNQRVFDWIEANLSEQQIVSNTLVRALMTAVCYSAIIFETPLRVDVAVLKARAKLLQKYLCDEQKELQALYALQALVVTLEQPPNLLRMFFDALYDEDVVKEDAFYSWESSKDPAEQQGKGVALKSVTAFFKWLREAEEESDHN
# 14-3-3 Bad inh: disrupts binding of bovine 14-3-3 zeta to phospho-Bad peptide. P63103. TR-FRET 14-3-3zeta/Dy647-pBad peptide displacement, 1 h. inhibition, % at 21.7 µM. 0.71% of 220,000 active. AID 781;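 active = inhibition above about 70%, limit read from the data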;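 note: 0% = full 14-3-3 plus peptide FRET controls and 100% = background without 14-3-3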
# Pf gamet viab: kills late stage P. falciparum gametocytes; 0.065% of 150,000 active; P. falciparum stage V gametocytes, ATP luminescence, 24 h; inhibition, % at 10.9 µM;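 active = inhibition above the mean plus 3 SD of compounds within the control limits, set per campaign, cut at about 38% in these data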;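 note: 0% = DMSO wells and 100% = medium only without gametocytes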
# * marks the source's active call; other numbers are inactive results; · = no result given; [ ] = remark or other dose. Rows were chosen to be rich in hits. Some 2.7% of all compounds tested hit in one or more screens of this group.
SMILES,Bim-Mcl-1,Mcl1 Noxa PPI,Mcl1-Bid inh,eIF4E 4G PPI,14-3-3 Bad inh,Pf gamet viab
COc1cccc(-c2nc(N)nc(SC)c2C#N)c1,·,12.5,1.5,5.5,4.3,-6.2
CCCN(CCC)CCNC(=O)c1cc2c(=O)n(CC)c3ccccc3c2s1,·,28.2,1.5,96.7*,9.7,-17.9
Cc1ccc(S(=O)(=O)Nc2ccc(N=Nc3ccc(O)cc3)cc2)cc1,5.0,52.6*,-11.8,-4.7,-3.6,·
O=C(N/N=C\C=C\c1ccco1)c1cc(-c2ccc3ccccc3c2)n[nH]1,-4.0,93.2*,-13.6,5.9,-7.2,·
CN(C)CCCCOc1ccccc1F,-2.0,26.0,29.9,1.1,10.6,11.8
COc1ccc(CNC(=O)c2n[nH]c3ccccc23)cc1OC,0.0,5.2,55.2*,-0.2,3.7,22.5
COc1cccc(NC(=O)CSc2nc3ccccc3n2C)c1,-21.0,-9.1,84.8*,3.9,5.5,·
COC(=O)c1cc(N2C(=O)C3C(C2=O)C2(C)C=CC3(C)O2)ccc1Cl (configuration not stated),6.0,68.8*,-0.6,6.0,6.3,·
CCc1nnc(NC(=O)CSc2nc(-c3ccc(F)cc3)cc(-c3ccccc3)c2C#N)s1,-14.0,-14.3,60.0*,-2.7,20.0,8.2
O=C(CCS(=O)(=O)c1cccs1)N1CCCC1,-6.0,8.1,-20.7,50.2*,8.5,·
CCc1ccc(C(=O)CSc2ncn[nH]2)cc1,1.0,-3.8,-37.3,31.7*,-3.1,16.4
CCc1ccc(-n2cccc2/C=C2/C(=N)N3C(=NC2=O)SN=C3S(C)(=O)=O)cc1,2.0,93.9*,-4.2,20.7,13.3,16.1
CN(CCO)S(=O)(=O)c1ccc2c(c1)C(=NO)c1cc(S(=O)(=O)N(C)CCO)ccc1-2,5.0,39.3,83.1*,-0.9,-8.0,8.1
O=C(Cn1cnc2scc(-c3cccc([N+](=O)[O-])c3)c2c1=O)NCc1ccco1,-1.0,66.8*,-24.5,18.6,15.8,18.6
NC(=O)NC(=O)COC(=O)c1cccc(NS(=O)(=O)/C=C/c2ccccc2)c1,-2.0,1.7,-5.5,34.4*,-0.5,15.1
O=C(CSc1nnc(-c2ccc(OC(F)F)cc2)o1)NC(=O)NCc1ccco1,-5.0,32.3,-18.7,6.4,11.1,-22.8
Cc1cc(C)c2nc(-c3ccccn3)cc(C(=O)Nc3ccc(S(=O)(=O)Nc4cc(C)on4)cc3)c2c1,-1.0,36.5,-3.4,6.3,-2.0,·
Cc1nc2ccccc2n1/N=C/c1ccc([N+](=O)[O-])s1,-2.0,18.9,29.2,-0.6,25.2,-10.5
O=C(Nc1ccc([N+](=O)[O-])cc1)c1cc(-c2ccccn2)nc2c(Cl)cccc12,5.0,48.7,42.4,15.2,70.7*,13.9
O=C(CNS(=O)(=O)c1ccc(C(=O)N2CCCCC2)cc1)N1CCCCC1,-5.0,8.3,-8.4,1.5,9.4,·
Cn1c(=O)oc2cc(S(=O)(=O)N3CCCC(C(=O)NCc4ccc5c(c4)OCO5)C3)ccc21 (configuration not stated),0.0,20.9,52.6*,-1.6,-6.7,·
COc1ccc(/C=N/NC(=O)c2ccc(O)cc2O)cc1CSc1ccccn1,0.0,98.2*,-20.0,7.1,8.4,19.3
CCN1C(=O)/C(=C\N(C)C)S/C1=N\S(=O)(=O)c1ccccc1,4.0,12.5,-18.4,-3.9,91.8*,-29.9
CC1CC(C)CN(S(=O)(=O)c2cc(C(=O)O)c(Cl)s2)C1 (configuration not stated),2.0,26.0,15.8,-6.4,-1.6,1.5
CCN(CC)c1ccc(/C=N/N2CCN(Cc3ccccc3)CC2)cc1,-3.0,75.4*,-7.9,6.6,5.3,-5.0
SMILES,Bim-Mcl-1,Mcl1 Noxa PPI,Mcl1-Bid inh,eIF4E 4G PPI,14-3-3 Bad inh,Pf gamet viab
Cc1ccnc(N2CCC(C(=O)NCc3ccccc3F)CC2)n1,0.0,3.8,-12.6,0.2,-6.5,·
Cn1c(-c2ccc(F)cc2)cnc1NCc1ccccc1,0.0,9.3,-5.5,2.3,54.1,-7.0
Cc1ccc([N+](=O)[O-])cc1-c1ccc(/C=N/NC(=O)c2cc3c(ccc4ccccc43)o2)o1,0.0,6.3,-13.0,-22.3,85.3*[fluorescence artefact?],·
CCCCn1c(SCC(=O)NC(=O)NCc2ccco2)nc2cc(S(N)(=O)=O)ccc21,-2.0,62.8*,-2.2,3.3,8.1,·
COc1cccc2c(=O)c3cccc(N)c3[nH]c12,1.0,73.7*,-28.9,1.1,1.7,9.1
CCOc1ccc(C(=O)Nc2cc(-c3nc4ccccc4[nH]3)ccc2Cl)cc1[N+](=O)[O-],-23.0,11.2,14.0,-4.9,48.3,9.5
NC1=C([N+](=O)[O-])C(c2ccc3c(c2)OCO3)C2=C(CCCC2=O)O1 (configuration not stated),·,·,·,·,·,6.0
O=P(O)(O)c1ccccc1OCCOCCOc1ccccc1P(=O)(O)O,0.0,17.1,24.5,1.9,6.3,·
CN(C)CCC(=O)N1c2ccccc2Sc2ccc(C(F)(F)F)cc21,·,·,·,·,·,13.5
Cc1ccc(C)c(OCC(=O)Nc2ccc3c(c2)OCO3)c1C,-3.0,-15.5,85.0*,-3.5,-6.4,·
CN(C)S(=O)(=O)c1cccc(N=C2NN=C(c3ccccc3)CS2)c1,-2.0,33.9,-36.4,-4.6,4.0,29.0
CCOc1ccccc1NC(=O)c1cc(-c2ccncc2)nc2c(Cl)cccc12,5.0,16.1,50.9*,13.1,72.7*,11.1
COc1cc2c(cc1OC)CN(Cc1ccccc1)CC2,·,·,·,·,·,-9.1
Cc1ccc(C(=O)n2c(-c3ccccc3)cnc2SCC(=O)Nc2ccc(C)cc2C)cc1,-6.0,-6.7,-30.5,8.9,-18.7,19.2
CCOc1cc(/C=C2\SC(=O)N(CC(=O)Nc3ccccc3F)C2=O)cc([N+](=O)[O-])c1O,0.0,32.1,-12.6,0.9,-2.3,13.8
O=C(NCc1ccc2c(c1)OCO2)c1ccc2c(c1)S(=O)(=O)c1ccccc1C2=O,·,·,·,·,·,-10.3
COc1ccc(CCNC(=S)NC2CCN(Cc3ccccc3)CC2)cc1OC,-1.0,1.8,-52.2,-2.7,-9.7,24.1
O=C(Nc1ccc(OC(F)F)cc1)c1ncc(Cl)c(Cl)c1Cl,0.0,0.5,5.1,1.6,98.2*,·
CC1CC(C)CN(C(=O)C(C)N(C)CC(=O)Nc2ccc(Cl)cc2)C1 (configuration not stated),-2.0,9.3,37.1,4.8,32.7,13.4
CCc1ccc(/C=C2\Oc3c(ccc(O)c3CN3CCN(CCO)CC3)C2=O)cc1,·,19.0,-20.1,72.3*,4.5,4.8
O=C(O)CCC(=O)N1N=C(c2ccc(Br)cc2)CC1c1cccs1 (configuration not stated),-2.0,8.3,-39.0,-1.0,82.1*,-8.3
COCC(C)n1c(C)cc(C(=O)COC(=O)/C=C/c2cccc(F)c2)c1C (configuration not stated),-1.0,2.8,-35.5,-3.1,-6.8,·
O=C(CSc1nc2ccccc2c2nc3ccccc3n12)NCc1ccco1,0.0,-69.3,85.5*,-38.5,46.4,-14.6

# High-throughput results as filed in PubChem.
